# ± gives the standard deviation of the averaged measurements. Targets with the largest changes are over-represented here; the source holds about 6,200 in all.
# Compound: Nc1ncnc2c1ncn2[C@@H]1O[C@H](COP(=O)(O)OP(=O)(O)NP(=O)(O)O)[C@@H](O)[C@H]1O [adenylyl imidodiphosphate]
# Test: NP40-soluble protein abundance relative to vehicle (solubility fold change) (ratio); higher = more soluble protein in presence of AMP-PNP
# Method in brief: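 Each value is a fold change relative to the detergent-processed vehicle, calculated per replicate from vsn-normalised intensities. Jurkat crude lysate received eight concentrations (0.1 to 10 mM) for 10 min at room temperature and 3 min at 37 °C, then was solubilised in 0.8% NP40 with benzonase (60 min, 4 °C). The ultracentrifuged supernatant was TMT-labelled and run by LC-MS/MS in three independent experiments.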
# UniProt P48444, sequence (P48444 whole entry, one chain of several): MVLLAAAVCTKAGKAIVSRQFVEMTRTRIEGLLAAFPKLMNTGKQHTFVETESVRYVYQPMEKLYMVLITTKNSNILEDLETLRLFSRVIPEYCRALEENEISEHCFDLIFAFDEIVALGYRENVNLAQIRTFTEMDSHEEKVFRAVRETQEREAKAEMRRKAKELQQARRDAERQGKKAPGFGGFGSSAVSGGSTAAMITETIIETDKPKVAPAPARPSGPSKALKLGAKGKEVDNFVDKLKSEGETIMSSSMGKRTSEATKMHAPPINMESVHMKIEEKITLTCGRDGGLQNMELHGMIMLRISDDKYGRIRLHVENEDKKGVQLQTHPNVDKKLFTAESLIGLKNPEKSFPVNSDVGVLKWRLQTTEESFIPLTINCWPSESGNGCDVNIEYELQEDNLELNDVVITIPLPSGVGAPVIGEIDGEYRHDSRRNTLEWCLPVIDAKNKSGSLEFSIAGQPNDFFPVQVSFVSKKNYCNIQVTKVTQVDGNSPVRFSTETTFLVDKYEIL
# UniProt O75155, sequence (O75155 whole entry): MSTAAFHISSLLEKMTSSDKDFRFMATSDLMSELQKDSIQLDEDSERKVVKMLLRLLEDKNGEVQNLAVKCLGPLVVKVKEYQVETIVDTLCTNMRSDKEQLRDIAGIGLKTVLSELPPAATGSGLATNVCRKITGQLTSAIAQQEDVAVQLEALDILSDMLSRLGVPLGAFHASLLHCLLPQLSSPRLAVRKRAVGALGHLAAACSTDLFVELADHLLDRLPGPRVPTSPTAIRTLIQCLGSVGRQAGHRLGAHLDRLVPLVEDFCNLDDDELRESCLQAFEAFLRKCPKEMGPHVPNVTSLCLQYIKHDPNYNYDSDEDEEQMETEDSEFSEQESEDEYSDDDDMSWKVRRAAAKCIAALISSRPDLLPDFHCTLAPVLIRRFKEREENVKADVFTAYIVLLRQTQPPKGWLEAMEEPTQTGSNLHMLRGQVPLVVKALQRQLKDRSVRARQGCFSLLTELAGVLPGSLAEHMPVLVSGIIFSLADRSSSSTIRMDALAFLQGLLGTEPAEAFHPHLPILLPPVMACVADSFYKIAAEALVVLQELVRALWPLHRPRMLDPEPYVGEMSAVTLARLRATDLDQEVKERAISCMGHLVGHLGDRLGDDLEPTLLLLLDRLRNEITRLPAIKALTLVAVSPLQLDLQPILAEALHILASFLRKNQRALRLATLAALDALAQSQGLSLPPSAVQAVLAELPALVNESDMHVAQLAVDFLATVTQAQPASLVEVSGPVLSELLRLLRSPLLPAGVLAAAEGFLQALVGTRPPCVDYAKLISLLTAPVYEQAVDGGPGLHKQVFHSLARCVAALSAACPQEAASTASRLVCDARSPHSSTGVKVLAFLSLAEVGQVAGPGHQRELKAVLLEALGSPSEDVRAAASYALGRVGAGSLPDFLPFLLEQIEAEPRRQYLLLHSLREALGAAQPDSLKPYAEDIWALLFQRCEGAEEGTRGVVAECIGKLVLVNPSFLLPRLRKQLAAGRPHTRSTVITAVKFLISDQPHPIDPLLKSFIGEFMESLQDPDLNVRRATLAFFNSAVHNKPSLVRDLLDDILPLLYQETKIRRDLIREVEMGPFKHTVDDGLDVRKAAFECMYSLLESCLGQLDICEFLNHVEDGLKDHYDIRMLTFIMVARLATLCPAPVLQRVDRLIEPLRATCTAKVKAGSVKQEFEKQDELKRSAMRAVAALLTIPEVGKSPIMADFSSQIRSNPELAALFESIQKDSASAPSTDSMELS
# UniProt Q96QD8, sequence (Q96QD8 whole entry, one chain of several): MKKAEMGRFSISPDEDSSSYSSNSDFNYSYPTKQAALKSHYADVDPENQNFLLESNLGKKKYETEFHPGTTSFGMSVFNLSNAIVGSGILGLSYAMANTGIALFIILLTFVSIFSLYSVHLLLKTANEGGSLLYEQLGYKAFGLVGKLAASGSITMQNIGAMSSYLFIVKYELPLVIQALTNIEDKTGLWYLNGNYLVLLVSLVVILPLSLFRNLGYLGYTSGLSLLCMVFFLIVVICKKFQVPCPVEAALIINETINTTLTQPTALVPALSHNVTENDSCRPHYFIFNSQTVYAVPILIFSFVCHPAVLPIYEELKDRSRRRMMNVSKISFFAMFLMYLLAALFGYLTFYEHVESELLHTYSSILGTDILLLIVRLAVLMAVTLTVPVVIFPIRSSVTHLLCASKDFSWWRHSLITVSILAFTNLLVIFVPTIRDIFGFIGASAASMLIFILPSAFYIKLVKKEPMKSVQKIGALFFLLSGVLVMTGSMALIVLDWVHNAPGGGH
# UniProt Q8WUI4, sequence (Q8WUI4 whole entry, one chain of several): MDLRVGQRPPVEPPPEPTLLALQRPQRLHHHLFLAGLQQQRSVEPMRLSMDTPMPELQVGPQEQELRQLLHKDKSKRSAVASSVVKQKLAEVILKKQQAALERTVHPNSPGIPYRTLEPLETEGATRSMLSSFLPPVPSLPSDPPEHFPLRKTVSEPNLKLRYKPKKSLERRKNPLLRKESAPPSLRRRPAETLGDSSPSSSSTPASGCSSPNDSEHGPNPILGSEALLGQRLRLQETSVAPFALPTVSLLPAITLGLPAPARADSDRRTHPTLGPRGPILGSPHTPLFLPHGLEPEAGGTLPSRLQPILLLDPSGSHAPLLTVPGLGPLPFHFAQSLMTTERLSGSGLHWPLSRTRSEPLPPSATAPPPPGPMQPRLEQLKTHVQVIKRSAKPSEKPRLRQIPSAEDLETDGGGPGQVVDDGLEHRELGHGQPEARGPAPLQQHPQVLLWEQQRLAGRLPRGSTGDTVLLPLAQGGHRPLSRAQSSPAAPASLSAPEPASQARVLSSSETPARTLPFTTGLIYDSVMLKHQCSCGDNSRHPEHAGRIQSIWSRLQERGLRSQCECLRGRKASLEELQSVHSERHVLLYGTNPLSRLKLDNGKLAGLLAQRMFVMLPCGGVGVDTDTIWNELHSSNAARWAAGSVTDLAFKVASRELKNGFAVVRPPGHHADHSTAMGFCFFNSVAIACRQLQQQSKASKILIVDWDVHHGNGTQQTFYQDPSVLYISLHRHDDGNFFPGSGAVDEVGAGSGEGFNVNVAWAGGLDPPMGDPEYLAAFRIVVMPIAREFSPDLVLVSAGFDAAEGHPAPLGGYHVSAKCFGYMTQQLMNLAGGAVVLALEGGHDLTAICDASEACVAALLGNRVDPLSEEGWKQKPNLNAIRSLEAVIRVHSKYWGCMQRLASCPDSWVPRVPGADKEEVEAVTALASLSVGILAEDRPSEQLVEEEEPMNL
# UniProt Q99933, sequence (Q99933 whole entry, one chain of several): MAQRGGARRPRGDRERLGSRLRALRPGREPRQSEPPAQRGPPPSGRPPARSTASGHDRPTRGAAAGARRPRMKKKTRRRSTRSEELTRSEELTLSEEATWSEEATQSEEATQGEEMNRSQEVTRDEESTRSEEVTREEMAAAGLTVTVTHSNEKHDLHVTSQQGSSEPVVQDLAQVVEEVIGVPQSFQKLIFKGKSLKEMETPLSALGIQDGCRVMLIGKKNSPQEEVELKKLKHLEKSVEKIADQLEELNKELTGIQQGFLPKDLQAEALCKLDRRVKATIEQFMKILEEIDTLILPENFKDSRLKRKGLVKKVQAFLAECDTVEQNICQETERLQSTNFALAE
# UniProt O43290, sequence (O43290 whole entry): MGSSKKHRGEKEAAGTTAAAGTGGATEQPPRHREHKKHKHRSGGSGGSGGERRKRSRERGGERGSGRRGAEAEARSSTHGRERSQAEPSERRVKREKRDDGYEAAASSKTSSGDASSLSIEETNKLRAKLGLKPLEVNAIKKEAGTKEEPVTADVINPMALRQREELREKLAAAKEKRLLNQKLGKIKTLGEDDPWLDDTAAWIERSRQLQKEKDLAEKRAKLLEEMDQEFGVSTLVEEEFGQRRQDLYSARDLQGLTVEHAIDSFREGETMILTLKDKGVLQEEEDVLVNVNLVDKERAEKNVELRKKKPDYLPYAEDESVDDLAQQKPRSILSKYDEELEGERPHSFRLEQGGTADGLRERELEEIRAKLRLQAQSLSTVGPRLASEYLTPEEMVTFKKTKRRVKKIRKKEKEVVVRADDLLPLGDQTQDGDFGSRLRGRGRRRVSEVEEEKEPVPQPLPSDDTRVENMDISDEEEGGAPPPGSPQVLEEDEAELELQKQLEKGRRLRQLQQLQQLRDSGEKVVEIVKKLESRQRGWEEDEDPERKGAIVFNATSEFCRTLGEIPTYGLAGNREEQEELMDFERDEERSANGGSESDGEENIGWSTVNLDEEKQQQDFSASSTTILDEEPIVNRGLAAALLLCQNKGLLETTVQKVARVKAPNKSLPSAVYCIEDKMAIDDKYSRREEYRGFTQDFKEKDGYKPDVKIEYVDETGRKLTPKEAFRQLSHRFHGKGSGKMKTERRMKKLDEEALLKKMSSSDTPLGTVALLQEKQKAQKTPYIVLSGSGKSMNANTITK
# UniProt Q96C01, sequence (Q96C01 whole entry, one chain of several): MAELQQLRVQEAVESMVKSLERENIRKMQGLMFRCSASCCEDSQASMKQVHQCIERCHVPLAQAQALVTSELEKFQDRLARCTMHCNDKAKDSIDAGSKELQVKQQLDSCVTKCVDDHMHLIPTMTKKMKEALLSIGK
# UniProt P02686, sequence (P02686 whole entry, one chain of several): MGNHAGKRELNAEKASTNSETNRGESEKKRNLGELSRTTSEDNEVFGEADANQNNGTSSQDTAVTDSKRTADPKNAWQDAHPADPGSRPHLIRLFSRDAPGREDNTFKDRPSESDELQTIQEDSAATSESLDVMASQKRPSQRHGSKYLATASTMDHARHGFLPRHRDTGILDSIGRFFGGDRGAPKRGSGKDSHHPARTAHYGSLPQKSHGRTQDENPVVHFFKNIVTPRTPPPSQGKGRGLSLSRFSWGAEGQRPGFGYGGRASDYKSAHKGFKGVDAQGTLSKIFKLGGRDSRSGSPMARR
Target,NP40-soluble protein abundance (concentration: 1mM),NP40-soluble protein abundance (concentration: 2mM),NP40-soluble protein abundance (concentration: 4mM),NP40-soluble protein abundance (concentration: 6mM),NP40-soluble protein abundance (concentration: 8mM),NP40-soluble protein abundance (concentration: 10mM)
ARPC2 (UniProt O15144),0.974 ± 0.033,0.896 ± 0.11,0.937 ± 0.023,0.976 ± 0.031,0.994 ± 0.046,0.957 ± 0.048
UniProt O00567,1.08 ± 0.026,1.08 ± 0.024,1.16 ± 0.026,1.25 ± 0.056,1.37 ± 0.087,1.53 ± 0.12
J3QTA2|Q99933|Q99933-3|Q99933-4 (UniProt Q99933),1.01 ± 0.028,1.029 ± 0.0083,0.992 ± 0.012,0.99 ± 0.03,0.965 ± 0.038,0.993 ± 0.021
E7EQY1|Q96C01 (UniProt Q96C01),1.01 ± 0.036,1.11 ± 0.07,0.988 ± 0.082,0.991 ± 0.062,0.958 ± 0.062,0.968 ± 0.11
E7EQN5|P98171|P98171-2 (UniProt P98171),0.999 ± 0.013,0.997 ± 0.05,1.02 ± 0.032,1.03 ± 0.077,1.01 ± 0.056,1.04 ± 0.023
H0YHA7|J3QQ67|Q07020|Q07020-2 (UniProt Q07020),1.02 ± 0.038,0.9774 ± 0.0023,1.01 ± 0.086,0.9115 ± 0.0037,0.766 ± 0.042,1.04 ± 0.082
A0A0A6YYC8|I3L1I5 (UniProt I3L1I5),1.01 ± 0.027,1.02 ± 0.04,1.02 ± 0.012,1.01 ± 0.023,1 ± 0.02,1.009 ± 0.0072
UniProt O60508|Q5SRN1,1.03 ± 0.018,1.07 ± 0.029,1.06 ± 0.026,1.09 ± 0.059,1.08 ± 0.044,1.13 ± 0.056
F8VU39|J3KPG5|Q9UIF9|Q9UIF9-2|Q9UIF9-3 (UniProt Q9UIF9),1 ± 0.015,0.9926 ± 0.0061,1.023 ± 0.0073,1.02 ± 0.039,1.01 ± 0.014,1.03 ± 0.037
F8W1A0|P36873 (UniProt P36873),0.983 ± 0.022,0.928 ± 0.056,0.972 ± 0.014,0.985 ± 0.03,0.986 ± 0.021,0.9667 ± 0.0073
F8VQE1|Q9UHB6|Q9UHB6-2 (UniProt Q9UHB6),1.17 ± 0.073,1.28 ± 0.2,1.33 ± 0.12,1.39 ± 0.18,1.37 ± 0.17,1.58 ± 0.21
C9JIF9|P13798 (UniProt P13798),0.953 ± 0.027,0.88 ± 0.061,0.915 ± 0.0095,0.903 ± 0.014,0.909 ± 0.022,0.871 ± 0.04
K4DI93|Q13620-1 (UniProt Q13620),0.991 ± 0.011,0.936 ± 0.05,0.9972 ± 0.0076,0.992 ± 0.028,1 ± 0.017,0.995 ± 0.024
SART1 (UniProt O43290),1.07 ± 0.048,1.12 ± 0.054,1.11 ± 0.034,1.22 ± 0.089,1.26 ± 0.067,1.36 ± 0.081
UniProt O43148|O43148-2,0.996 ± 0.013,1.01 ± 0.011,0.992 ± 0.017,0.992 ± 0.027,0.985 ± 0.029,1 ± 0.033
B0YIW6|P48444 (UniProt P48444),0.98 ± 0.015,0.931 ± 0.045,0.949 ± 0.01,0.9391 ± 0.0089,0.9554 ± 0.0037,0.921 ± 0.017
I3L448|Q5TC12 (UniProt Q5TC12),1.01 ± 0.033,1.02 ± 0.015,1.01 ± 0.039,0.992 ± 0.029,0.965 ± 0.027,0.977 ± 0.039
L0R819 (UniProt Q9NWL6),1.04 ± 0.017,1.03 ± 0.074,1.01 ± 0.026,0.996 ± 0.089,0.972 ± 0.055,1 ± 0.044
CAND2 (UniProt O75155),0.973 ± 0.018,0.942 ± 0.027,0.986 ± 0.045,1 ± 0.066,1.01 ± 0.031,1.02 ± 0.023
UniProt O60504-2|O60504,1.03 ± 0.013,0.999 ± 0.018,1.04 ± 0.018,1.03 ± 0.029,1.02 ± 0.029,1.02 ± 0.025
J3KS94|J3QQK6|P02686|P02686-2 (UniProt P02686),0.968 ± 0.054,0.993 ± 0.035,0.96 ± 0.03,0.928 ± 0.033,0.896 ± 0.013,0.903 ± 0.029
PSMD3 (UniProt O43242),0.909 ± 0.031,0.865 ± 0.055,0.885 ± 0.091,0.906 ± 0.087,0.933 ± 0.11,0.915 ± 0.14
N4BP1 (UniProt O75113),1.01 ± 0.014,1.02 ± 0.039,1.02 ± 0.032,0.979 ± 0.027,0.96 ± 0.012,0.954 ± 0.028
J3KPH8|Q8WUI4|Q8WUI4-3|Q8WUI4-4|Q8WUI4-5|Q8WUI4-6|Q8WUI4-7|Q8WUI4-8 (UniProt Q8WUI4),0.979 ± 0.04,1 ± 0.027,1 ± 0.026,0.98 ± 0.024,0.998 ± 0.067,0.9557 ± 0.0038
DKC1 (UniProt O60832),1.049 ± 0.0097,1.1 ± 0.057,1.13 ± 0.028,1.21 ± 0.051,1.29 ± 0.046,1.36 ± 0.083
F8VX10|F8VXI8|Q9H9L4 (UniProt Q9H9L4),1.01 ± 0.014,1.06 ± 0.033,1.05 ± 0.033,1.02 ± 0.066,1.031 ± 0.0027,1.04 ± 0.044
F5H7T0|F6RJM5|Q96S38|Q96S38-2 (UniProt Q96S38),0.999 ± 0.0077,1.02 ± 0.028,1.01 ± 0.034,0.9695 ± 0.004,0.991 ± 0.023,0.965 ± 0.046
H3BPB8|P34949 (UniProt P34949),1.029 ± 0.0072,1.01 ± 0.039,1.02 ± 0.027,0.976 ± 0.029,1.01 ± 0.042,0.988 ± 0.048
F8VX04|Q9H2H9 (UniProt Q9H2H9),1.14 ± 0.1,1.36 ± 0.19,1.1 ± 0.051,1.06 ± 0.094,1.01 ± 0.087,1.13 ± 0.19
F8VUY8|Q96QD8 (UniProt Q96QD8),1 ± 0.015,1.07 ± 0.091,1 ± 0.022,0.967 ± 0.022,0.988 ± 0.014,0.989 ± 0.02
